Sampled rows, rich in hits. Any-hit rate of the full collection: about 4%.
D1 PAM – enhances dopamine response at the human D1 receptor | P21728 | HEK293 TREx D1 cells, calcium flux, dopamine EC20 potentiation | potentiation, % at 10 µM | actives 0.036% (n = 360,000) | AID 504651; in the data active = potentiation above about 30%
Target sequence (P21728 whole entry, looked up): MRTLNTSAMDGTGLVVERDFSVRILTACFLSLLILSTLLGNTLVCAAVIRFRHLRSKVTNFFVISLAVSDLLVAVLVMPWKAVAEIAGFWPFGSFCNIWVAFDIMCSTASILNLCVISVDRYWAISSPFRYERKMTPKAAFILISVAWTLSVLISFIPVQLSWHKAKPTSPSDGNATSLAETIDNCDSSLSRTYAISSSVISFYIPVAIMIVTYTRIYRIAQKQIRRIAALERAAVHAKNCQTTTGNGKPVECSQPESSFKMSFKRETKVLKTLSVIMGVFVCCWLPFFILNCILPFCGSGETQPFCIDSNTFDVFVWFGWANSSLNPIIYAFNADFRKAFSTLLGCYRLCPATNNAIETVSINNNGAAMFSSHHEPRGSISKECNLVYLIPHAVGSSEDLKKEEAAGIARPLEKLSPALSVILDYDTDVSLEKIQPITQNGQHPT
D1 antagonist – antagonists of human D1 dopamine receptor; P21728; HEK293 TREx D1 cells, calcium flux, dopamine EC80; stronger effect = lower value; activity change, negative = inhibition, % at 10 µM; actives 3.2% (n = 360,000); in the data active = activity change below about -30%
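Using tetracycline-induced force-coupled D1 Hek293 cells and a calcium dye, signals were followed for 180 s after compound, then for 180 s after EC80 dopamine, to detect inhibitors.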
TRHR enhancer – allosteric enhancers of human TRH receptor. P34981. TRHR cells, fluo-8 calcium fluorescence, EC20 TRH enhancement. enhancement, % at 2 µM. actives 0.66% (n = 360,000); in the data active = enhancement above about 30%
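TRHR-expressing cells loaded with fluo-8 calcium dye were read kinetically (ex 480/em 530) during compound addition, then stimulated with an EC20 of TRH (10 nM final). Enhancement of the Gq-mediated intracellular calcium response was scored.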
D1 ag – human D1 receptor agonism. P21728. HEK293 T-REx D1 cells, calcium flux, agonist mode. activation, % at 2 µM. actives 1% (n = 360,000). AID 504660
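Tetracycline-induced HEK293 TREx D1 cells, force-coupled to calcium signalling, were dye-loaded with a no-wash calcium kit. Compound was pin-added after a 10 s baseline. Fluorescence was read kinetically at 1 cycle/s for 180 s, with calcium rises flagged as agonism.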
TRHR agonist – agonists of human TRH receptor; actives 0.18% (n = 360,000); activation, % at 2 µM; TRHR cells, calcium flux fluo-8, FDSS agonist mode; P34981
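TRHR-expressing cells loaded with fluo-8 calcium dye; 23 nL library compound pin-transferred, kinetic FDSS fluorescence (Ex 480/Em 530) recorded about 180 s for agonist-induced calcium release, before a 10 nM TRH EC20 addition for potentiator mode.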
GRP78 ERSR act – inducers of ER stress response in human glioma cells; Potency, µM, actives largely listed as activators; U87-MG GRP78 promoter luciferase reporter, 16 h; actives 0.02% (n = 420,000); active = well fitted activation curve with a large enough effect; note: series mostly up to about 76 µM; nearly all actives have a fitted effect of over 35% in size
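Stably transfected U87-MG human glioma cells carrying a GRP78-based luminescent sensor were seeded at 1000 cells/well, pin-dosed with compounds and incubated 16 h. Luciferase reagent was then added, and end-point luminescence was read after 10 min at room temperature.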
Hits are given with their value; n = inactive; x = not tested or not shown; ! = repeats disagree. Cut-off read from the data, not from the text of the source, unless noted: active = activation above about 30%; inactive = the rest.

SMILES	D1 PAM	D1 antagonist	TRHR enhancer	D1 ag	TRHR agonist	GRP78 ERSR act
COC(=O)c1ccccc1NC(=O)c1ccco1	n	-33.7	n	n	n	n
COc1cccc(NC(=O)Nc2cc(C)ccc2OC)c1	n	n	n	n	n	n
Cc1ccc(-c2nnc(COC(=O)c3cc(=O)[nH]c4ccccc34)o2)cc1	n	-85.4	n	n	n	n
O=C(CCN1C(=O)c2ccccc2S1(=O)=O)NCc1ccc(F)cc1	n	n	n	n	n	n
CC(C)(C)C(=O)NC(=S)NNC(=O)C(c1ccccc1)c1ccccc1	34.2	n	n	349.6	99.2	22.4µM
CC(C)C(NC(=O)c1ccc(F)cc1)C(=O)N1CCC1 (configuration not stated)	n	-37	n	n	n	n
C#CC(c1ccccc1)(c1ccccc1)n1ccnc1	x	x	x	x	x	n
CCOc1ccc(CCNC(=O)CN2C(=O)CCSc3ccccc32)cc1	n	n	n	n	n	n
O=S(=O)(NCCCN1CCOCC1)c1ccc2c(c1)OCCO2	n	n	n	n	n	n
Cc1ccc(NC(=O)CCCn2nc(C)c3sc4ccccc4c3c2=O)c(Cl)c1	n	-45	n	n	n	n
CN1CCN(c2ccnc(-c3ccccc3C(F)(F)F)n2)CC1	x	x	x	x	x	n
CCC(C(=O)Nc1ccc(S(=O)(=O)N(C)C2CCN(C)CC2)cc1)c1ccccc1 (configuration not stated)	n	n	n	30	n	n
CC(C)c1cc(C(=O)N2CCCC(CCC(=O)N3CCN(c4ccccn4)CC3)C2)no1 (configuration not stated)	n	n	n	n	n	n
CC(C)/C=C/CN1CCN(CCCc2ccccc2)C(CCO)C1 (configuration not stated)	n	n	34	n	n	n
COc1cccc(/C=N/Nc2ccnc(=O)[nH]2)c1O	n	n	n	n	n	n
CCN1CCN(C(C(=O)NC2CCCC2)c2ccc(Cl)cc2)CC1 (configuration not stated)	n	-38	n	n	n	n
Cc1cccc(CNC(=O)c2cnc3c(-c4cccc(C)c4)c(C)nn3c2C)c1	n	-33	n	n	n	n
N#C/C(=N\O)c1nc2ccccc2s1	n	n	31.5	n	n	n
O=C1CN(C(=O)COC(=O)c2cccc(OCc3ccccc3)c2)c2ccccc2N1	n	-89.4	n	n	n	n
COc1cc(NC(=O)C2CC(c3c(F)cccc3Cl)=NO2)cc(OC)c1OC (configuration not stated)	n	-39	n	n	n	n
CC1(C(=O)NS(=O)(=O)c2cccs2)CCN1C(=O)C1(c2ccccc2)CCCC1 (configuration not stated)	x	x	x	x	x	n
FC(F)(F)c1ccccc1NC(=S)Nc1ccccc1	n	-35	n	n	n	n
COCCCN(Cc1ccco1)C(=O)c1cc2c(s1)-c1ccc(Cl)cc1S(=O)(=O)C2	n	n	n	n	n	n
CCSc1nnc(NC(=O)CSc2nnc(Cc3cccn3C)n2CCc2ccccc2)s1	n	n	n	n	n	n
Cc1nc(-c2cccs2)sc1C(=O)NN	n	n	n	n	n	n
SMILES	D1 PAM	D1 antagonist	TRHR enhancer	D1 ag	TRHR agonist	GRP78 ERSR act
O=C(Nc1ccnn1C1CCN(Cc2cc3ccccc3[nH]2)CC1)C1CCOC1 (configuration not stated)	n	-31.7	n	n	n	x
COc1ccc(-c2cc(C(=O)OCC(=O)c3c(N)n(C)c(=O)n(C)c3=O)c3ccccc3n2)cc1	n	n	n	n	n	n
COc1cc(/C=N/NS(=O)(=O)c2ccc3ccccc3c2)ccc1OCc1ccc(C(=O)O)cc1	n	-30	n	n	n	n
Cc1ccc(OCc2cc(C(=O)NCC(C)c3ccccc3)no2)cc1C (configuration not stated)	n	-31	n	n	n	n
Cc1cc(OCCOCCNCc2ccccc2)ccc1C(C)C	n	n	n	63	n	n
Cc1ccc2c(c1)[C@@H]1CN(C)CC[C@@H]1N2S(=O)(=O)c1ccc([N+](=O)[O-])cc1	n	n	n	59.5	n	n
Cc1nnc(SCC(=O)N2CCN(c3ccccc3)CC2)n(N)c1=O	n	n	38	n	n	n
